Assay results as given in PubChem BioAssay (EPA / NIEHS).
The source made the active and inactive calls. Rule for the calls: active = hit-call score of the fitted dose curve at least 0.9, where 1 is the maximum; inactive = score below 0.9.

The molecules below were run on TTR (gene 7276) (assay: CCTE_GLTED_hTTR_0.125uM: CCTE's human Transthyretin (hTTR) Inhibition Assay, with 0.125uM TTR, Great Lakes Toxicology and Ecology Division (GLTED) Lab (AID 2284431);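 note: hits lower the fluorescence signal relative to DMSO baseline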).
Outline: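 TTR 0.125uM + test chemical, 2 h; ANSA probe displacement; ex 380/em 475 fluorescence; signal loss vs DMSO control.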

Compound | AC50 | outcome
Cc1oc2c(NC(=O)c3c(Cl)cccc3Cl)cccc2c1C(C)(C)O | 1470 nM (active) | –
O=C(O)Cc1cc(I)c(Oc2ccc(O)c(I)c2)c(I)c1 | 22.4 nM (active) | –
COCC(C)OCC(C)OCC(C)O (configuration not stated) | – | inactive
CCCCCc1ccc(N)cc1 | 26300 nM (active) | –
CCCCCCCCOC(=O)c1cc(O)c(O)c(O)c1 | 512 nM (active) | –
CC/C(=C(/CC)c1ccc(O)cc1)c1ccc(O)cc1 | 21 nM (active) | –
CC(C)(c1cc(Br)c(O)c(Br)c1)c1cc(Br)c(O)c(Br)c1 | 22.8 nM (active) | –
CCCOC(=O)c1cc(O)c(O)c(O)c1 | 260 nM (active) | –
CCCCOC(=O)c1ccc(O)cc1 | 2260 nM (active) | –
CN(C)c1ccc(C(=C2C=CC(=[N+](C)C)C=C2)c2ccc(N(C)C)cc2)cc1 | 21600 nM (active) | –
CCCCCCCCOc1ccc(C(=O)c2ccccc2)c(O)c1 | 25000 nM (active) | –
CCCCCCCCCC(=O)O | 7040 nM (active) | –
